In PubChem BioAssay:
Active and inactive are the calls of the source. Unless noted, no rule for the calls is given here.

Assays:
[1] = system: Aerobactin synthetase IucA (Klebsiella pneumoniae); assay: inhibition of K. pneumoniae IucA enzyme – biochemical, Tocris library, absorbance (AID 1345561); conditions: purified IucA enzyme assay, absorbance (OD) read-out; stronger effect = lower value;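 tested at 8 µM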;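 also: 100% = enzyme without compound and 0% = no enzyme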
[2] = viability loss with induced miR-34 in A549 – imaging, A549 dox-inducible miR-34, nuclei and caspase counts, primary screen (AID 1347080;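 active = compounds whose cell count with miR-34 switched on is under 0.7 times the count with it off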); conditions: A549 miR-34 inducible, Hoechst nuclei count, 48 h
[3] = galactose survival enhancers in mitochondrial complex I cybrids – cell-based, galactose medium, ATP luminescence, primary screen (AID 1645843;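 active = z-score of at least 1.8 in each of two replicates, scored against plate mean and spread of sample wells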;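 also: positive z means more ATP and so rescue of galactose-driven cybrid death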); conditions: complex I mutant cybrid cells, 72 h, stronger effect = higher value
[4] = system: Hepatitis C virus NS3 helicase; assay: blockers of NS3h binding to ssDNA – biochemical, fluorescence polarization, LOPAC1280 library, primary screen (AID 687035; in the data active = inhibition above about 37%); conditions: Purified HCV NS3 helicase, Cy5-dT15 ssDNA binding fluorescence polarization; stronger effect = higher value; concentration not given here
[5] = compounds altering Cy5-DNA-NS3h complex signal – biochemical, LOPAC1280, artefact control for HCV NS3 helicase inhibitor project (AID 687037); conditions: Cy5-DNA-NS3h complex fluorescence interference counterscreen
[6] = compounds altering circadian rhythm period length – cell-based, LOPAC library, luminescence reporter (AID 2774); conditions: circadian reporter cells, at 7 µM, actives lie on both sides;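 also: values are relative to mean of DMSO wells on each plate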
[7] = P. berghei load reduction in hepatocytes – cell-based, HepG2, luciferase luminescence, HepG2 viability, primary screen (AID 624349; in the data active = parasite load remaining mostly below about 12%, no sharp cut-off; inactive = mostly above about 10%;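 also: 100% = mean of DMSO negative control wells on the same plate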); conditions: P. berghei liver stage in HepG2, luciferase luminescence, concentration not given here; parasite load remaining: stronger effect = lower value; viability: measured here: HepG2 viability without parasites
[8] = stronger effect = lower value, cell number ratio, induced over uninduced
[9] = measured here: relative caspase fold change +Dox/-Dox
[10] = measured here: total cells with miR-34 induction, stronger effect = lower value
[11] = measured here: total cells without miR-34 induction

| SMILES | remaining activity [1] | fold change [2, 8] | fold change [2, 9] | cell count [2, 10] | cell count [2, 11] | z-score [3] | inhibition [4] | fluorescence ratio (interference) [5] | period change [6] | parasite load remaining [7] | viability [7] |
| --- | --- | --- | --- | --- | --- | --- | --- | --- | --- | --- | --- |
| Cc1o[nH]c(=O)c1C[C@H](N)C(=O)O | 106% (inactive) | 1.04 (inactive) | 0.71 | 9160 | 8800 | 0.59 (inactive) |  |  |  |  |  |
| C=CCN1C[C@H](C)N([C@H](c2ccc(C(=O)N(CC)CC)cc2)c2cccc(O)c2)C[C@H]1C | 99.4% (inactive) | 0.929 (inactive) | 0.728 | 8160 | 8780 | -0.17 (inactive) |  |  |  |  |  |
| COc1ccc2c(c1)c(CCN1CCOCC1)c(C)n2C(=O)c1cccc(Cl)c1Cl | 101% (inactive) | 0.915 (inactive) | 1.25 | 6500 | 7100 | -0.005 (inactive) | -1% (inactive) | 1.1 (inactive) |  |  |  |
| CCOC(=O)c1ncn2c1CN(C)C(=O)c1cc(N=[N+]=[N-])ccc1-2 | 97.3% (inactive) | 0.891 (inactive) | 1.09 | 7930 | 8900 | 0.06 (inactive) |  |  |  |  |  |
| N[C@]1(C(=O)O)CC[C@@H](C(=O)O)C1 (racemic) | 103% (inactive) | 0.971 (inactive) | 0.73 | 7990 | 8230 | 0.095 (inactive) |  |  |  |  |  |
| CN1CCN(c2ccc3ccccc3n2)CC1 | 109% (inactive) | 0.923 (inactive) | 0.813 | 8930 | 9670 | -0.58 (inactive) |  |  | -0.045 h (inactive) |  |  |
| Cc1[nH]cnc1CCN | 109% (inactive) | 0.956 (inactive) | 1.94 | 10000 | 10500 | 0.125 (inactive) |  |  |  |  |  |
| CCCCC1(C2CCCC2)Cc2cc(OCCCC(=O)O)c(Cl)c(Cl)c2C1=O (centres undefined) | 98.2% (inactive) | 0.969 (inactive) | 0.91 | 7490 | 7730 | 3.13 (active) |  |  |  |  |  |
| Cc1ncc(CN2CC=C(c3ccccc3)CC2)c(N)n1 | 92.9% (inactive) | 0.973 (inactive) | 1.21 | 8940 | 9190 | -0.505 (inactive) |  |  |  |  |  |
| O=C1NC(=O)c2c1c1c3ccccc3n3c1c1c2c2ccccc2n1C1CCC3O1 | 103% (inactive) | 1.12 (inactive) | 1.11 | 5410 | 4820 | -0.395 (inactive) |  |  |  | 66.3% (inactive) | 60.2% |
| CCCOc1ccc2[nH]cc(C3=CCNCC3)c2n1 | 119% (inactive) | 0.982 (inactive) | 0.876 | 9040 | 9210 | -0.37 (inactive) |  |  |  |  |  |
| c1ccc(CCCCN2CCC(c3ccccc3)CC2)cc1 | 90.6% (inactive) | 0.976 (inactive) | 1.02 | 8670 | 8890 | 0.375 (inactive) |  |  |  |  |  |
| O=C1CN=C(c2cccc(Br)c2)c2oc3ccccc3c2N1 | 121% (inactive) | 1.01 (inactive) | 1.75 | 2110 | 2080 | -0.285 (inactive) |  |  |  |  |  |
| CN1[C@@H]2CC[C@H]1CC(OC(=O)N1Cc3ccccc3NC1=O)C2 (some centres undefined) | 119% (inactive) | 0.979 (inactive) | 1.11 | 8310 | 8490 | 0.365 (inactive) |  |  |  |  |  |
| CN1Cc2ccccc2[C@@H]2c3cccc4[nH]cc(c34)C[C@H]21 | 114% (inactive) | 0.936 (inactive) | 0.677 | 4560 | 4870 | -0.7 (inactive) |  |  |  |  |  |
| O=C(CCCN1CCC2(CC1)C(=O)N(Cc1cccc(F)c1)CN2c1ccccc1)c1ccc(F)cc1 | 109% (inactive) | 1.27 (inactive) | 1 | 1590 | 1250 | -1.2 (inactive) |  |  |  |  |  |
| C[C@@H]1O[C@@H](O[C@@H]2C[C@@H](O)[C@]3(CO)[C@H]4[C@H](O)C[C@]5(C)[C@@H](C6=CC(=O)OC6)CC[C@]5(O)[C@@H]4CC[C@]3(O)C2)[C@H](O)[C@H](O)[C@H]1O | 107% (inactive) | 0.807 (inactive) | 1.91 | 346 | 430 | -0.765 (inactive) |  |  |  |  |  |
| COc1cc2c(cc1O)C(CCc1ccc(Cl)cc1)N(C)CC2 (centres undefined) | 109% (inactive) | 0.951 (inactive) | 1.1 | 7110 | 7480 | -0.615 (inactive) |  |  |  |  |  |
| COC1CCC2NC(C(=O)c3ccccc3)CC2C1 (centres undefined) | 86.6% (inactive) | 1.14 (inactive) | 0.708 | 1500 | 1320 | 0.23 (inactive) |  |  |  |  |  |
